The values that follow come from the supplement of paper PMC6658780.

Counter-ions that a name gives are not always drawn. ± gives the standard deviation of the averaged measurements.

In test [1] the test system is Klebsiella pneumoniae KPC-119. Nature of the test: percent growth inhibition of drug alone vs DMSO control; higher = more growth inhibition. Particulars: antibiotic (0.125x MIC): none (0.1% DMSO).
The test system of test [2] is Klebsiella pneumoniae KPC-119. Nature of the test: percent growth inhibition of drug + antibiotic vs DMSO control; higher = more growth inhibition.
Test [3] deals with Klebsiella pneumoniae NCTC-13439. The test is described as follows: percent growth inhibition of drug alone vs DMSO control; higher = more growth inhibition. Particulars: antibiotic (0.125x MIC): none (0.1% DMSO).
The test system is the same in test [4]. The test is described as follows: percent growth inhibition of drug + antibiotic vs DMSO control; higher = more growth inhibition.
Test [5] relates to Escherichia coli ATCC BAA-2469. Described as above. The procedure: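 Prestwick drugs tested at 20 uM and 7 uM with an antibiotic at 0.125x MIC (16 mg/L when MIC >128 mg/L) against E. coli ATCC BAA-2469 (NDM-1) in CAMHB, 384-well plates, duplicate runs. Percent growth inhibition was computed from OD600 (24 h minus 0 h) relative to DMSO wells. Drug + DMSO-only wells are also given. […]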

[6] abbreviates: antibiotic (0.125x MIC): colistin, 20 µM.
The mark [7] stands for this setting: antibiotic (0.125x MIC): colistin, 7 µM.
The mark [8] stands for this setting: antibiotic (0.125x MIC): gentamicin, 7 µM.
The mark [9] stands for this setting: antibiotic (0.125x MIC): tigecycline, 7 µM.
Where [10] appears, read: antibiotic (0.125x MIC): gentamicin, 20 µM.
[11] abbreviates: antibiotic (0.125x MIC): meropenem, 20 µM.
Setting [12] is: antibiotic (0.125x MIC): ciprofloxacin, 7 µM.

As for `CCCCOC(=O)c1ccc(N)cc1` [Butamben], the “percent growth inhibition of drug alone” value was -0.672 ± 3.4% in test [1] (7 µM) and -0.688 ± 0.36% in test [1] (20 µM). The percent growth inhibition in test [2] (setting [6]) was 3.33 ± 3%.
On to `NC[C@@H]1O[C@H](O[C@H]2[C@@H](O)[C@H](O[C@@H]3[C@@H](O)[C@H](N)C[C@H](N)[C@H]3O[C@H]3O[C@H](CO)[C@@H](O)[C@H](O)[C@H]3N)O[C@@H]2CO)[C@H](N)[C@@H](O)[C@@H]1O` [Paromomycin sulfate], for which the “percent growth inhibition of drug alone” value was -0.033 ± 0.073% in test [1] (7 µM), 41.3 ± 0.58% in test [1] (20 µM), 11.4 ± 2.6% in test [3] (7 µM) and 43.7 ± 12% in test [3] (20 µM). Besides, the percent growth inhibition was 12.7 ± 6.7% in test [2] (setting [7]), 8.59 ± 1.5% in test [2] (setting [8]) and 6.3 ± 3% in test [4] (setting [9]).
On to `CCOC(=O)c1ccc(N)cc1` [Benzocaine], for which the percent growth inhibition in test [5] (setting [8]) was found to be 0.573 ± 3.1%.
Take `CO[C@H]1/C=C/O[C@@]2(C)Oc3c(C)c(O)c4c(c3C2=O)C2=NC3(CCN(CC(C)C)CC3)NC2=C(NC(=O)/C(C)=C\C=C\[C@H](C)[C@H](O)[C@@H](C)[C@@H](O)[C@@H](C)[C@H](OC(C)=O)[C@@H]1C)C4=O` [Rifabutin]: the “percent growth inhibition of drug alone” value in test [1] (7 µM) came out at 8.64 ± 2.6%; in test [1] (20 µM), 73.8 ± 3.7%; in test [3] (7 µM), 5.74 ± 2.1%. Further, the percent growth inhibition turned out to be 97.8 ± 1.9% in test [2] (setting [7]); 98.1 ± 2.2% in test [2] (setting [6]); 41.8 ± 7% in test [2] (setting [8]); 99.4 ± 0.45% in test [2] (setting [10]); 99.645 ± 0.017% in test [2] (setting [11]); 21.5 ± 7.5% in test [4] (setting [12]). The percent growth inhibition in test [4] (antibiotic (0.125x MIC): tigecycline, 20 µM) is 30.9 ± 7.2%.
With `CCn1cc(C(=O)O)c(=O)c2cc(F)c(N3CCN(C)CC3)cc21` [Pefloxacine], the “percent growth inhibition of drug alone” value came to 12.5 ± 1.1% in test [1] (7 µM) and 51.2 ± 3.2% in test [1] (20 µM). Also, in test [2] (setting [8]), the percent growth inhibition was found to be 11.4 ± 19%.
Regarding `O=C1OCCN1/N=C/c1ccc([N+](=O)[O-])o1` [Furazolidone], the “percent growth inhibition of drug alone” value in test [1] (7 µM) turned out to be 18.3 ± 1.2%; in test [1] (20 µM), 39.8 ± 1.6%; in test [3] (7 µM) it was 17.5 ± 3%; in test [3] (20 µM), 49.8 ± 1.5%. The percent growth inhibition came to 96.1 ± 7% in test [2] (setting [7]); 99.62 ± 0.88% in test [2] (setting [6]); 17.8 ± 1.7% in test [2] (setting [8]); 99.78 ± 0.13% in test [2] (setting [10]); 17 ± 1.2% in test [4] (setting [12]); 99.97 ± 0.19% in test [4] (antibiotic (0.125x MIC): ciprofloxacin, 20 µM). For the same compound, the percent growth inhibition in test [4] (setting [9]) turned out to be 26.3 ± 2.4%.
As for `CCCCCCCCCCCCCCCC[N+](C)(C)CCN(Cc1ccc(OC)cc1)c1ncccn1` [Thonzonium bromide], the “percent growth inhibition of drug alone” value is -1.94 ± 3.1% in test [1] (7 µM) and 2.72 ± 1.4% in test [1] (20 µM). Besides, the percent growth inhibition was -2.72 ± 5.5% in test [5] (antibiotic (0.125x MIC): meropenem, 7 µM); 34.1 ± 20% in test [5] (setting [11]); 98.2 ± 3.1% in test [2] (setting [6]).
For the compound `COc1ccc2c(c1)c(CC(=O)OCC(=O)O)c(C)n2C(=O)c1ccc(Cl)cc1` [Acemetacin], the percent growth inhibition in test [5] (setting [8]) worked out at 2.64 ± 1.7%.
Regarding `C#C[C@]1(O)CC[C@H]2[C@@H]3CCC4=C(CCC(=O)C4)[C@H]3CC[C@@]21C` [Norethynodrel], in test [5] (setting [8]), the percent growth inhibition came out at 4.39 ± 3.6%.
Take `CCN1CCCC1CNC(=O)c1cc(S(N)(=O)=O)ccc1OC` (stereo not drawn) [Sulpiride]: the “percent growth inhibition of drug alone” value in test [1] (7 µM) is -2.88 ± 3.1%; in test [1] (20 µM), -3.73 ± 0.65%. In test [2] (setting [6]), the percent growth inhibition is -7.13 ± 1.4%.
In the case of `Cc1cc(C(C)(C)CC(C)(C)C)ccc1OCCOCC[N+](C)(C)Cc1ccccc1` [Methyl benzethonium chloride], the “percent growth inhibition of drug alone” value in test [1] (7 µM) was -1.94 ± 2.4%; in test [1] (20 µM) it was -2.28 ± 0.9%. Also, the percent growth inhibition in test [2] (setting [7]) was found to be 22 ± 6.4%.
For the compound `Oc1c(Cl)cc(Cl)c(Cl)c1Cc1c(O)c(Cl)cc(Cl)c1Cl` [Hexachlorophene], the “percent growth inhibition of drug alone” value amounted to 0.779 ± 4.2% in test [1] (7 µM) and 18.8 ± 7.5% in test [1] (20 µM). Besides, the percent growth inhibition in test [2] (setting [7]) came to 4.52 ± 2.5%.
`CC1CCc2cc(F)cc3c(=O)c(C(=O)O)cn1c23` (stereo not drawn) [Flumequine]: the results for the “percent growth inhibition of drug alone” value in test [1] (7 µM) and in test [1] (20 µM) were 15.15 ± 0.074% and 65.7 ± 2.7%, respectively. The percent growth inhibition in test [2] (setting [7]) stood at 88.42 ± 0.76%; in test [2] (setting [6]) it was 95.6 ± 2.3%.
In the case of `OC(c1cc(C(F)(F)F)nc2c(C(F)(F)F)cccc12)C1CCCCN1` (stereo not drawn) [Mefloquine hydrochloride], the “percent growth inhibition of drug alone” value is 0.355 ± 6.6% in test [1] (7 µM) and -2.15 ± 1.1% in test [1] (20 µM). The percent growth inhibition in test [2] (setting [7]) amounted to 1.61 ± 13%.
With `CCOC(=O)OC(C)OC(=O)[C@@H]1N2C(=O)[C@@H](NC(=O)[C@H](N)c3ccccc3)[C@H]2SC1(C)C` (stereo partly drawn) [Bacampicillin hydrochloride], the “percent growth inhibition of drug alone” value in test [1] (7 µM) was 0.511 ± 1.4%; in test [1] (20 µM), -0.333 ± 0.47%. In test [2] (setting [7]), the percent growth inhibition was -4.19 ± 0.78%.
Turning to `CO/N=C(\C(=O)N[C@@H]1C(=O)N2C(C(=O)O)=C(COC(C)=O)CS[C@H]12)c1csc(N)n1` [Cefotaxime sodium salt], the “percent growth inhibition of drug alone” value in test [1] (7 µM) is 4.98 ± 2%; in test [1] (20 µM), 37.8 ± 0.86%. The percent growth inhibition in test [2] (setting [8]) was determined as 29.3 ± 2.3%.
On to `COc1cc(C)nc(-n2nc(C)cc2OC)n1` [Epirizole], for which the “percent growth inhibition of drug alone” value in test [1] (7 µM) was -1.76 ± 0.66%; in test [1] (20 µM), -0.885 ± 4.3%. For the same compound, the percent growth inhibition is 55.5 ± 7.9% in test [2] (setting [7]) and -4.39 ± 3.8% in test [2] (setting [6]).
As for `CC(=O)OCC(=O)[C@@]1(O)CC[C@H]2[C@@H]3CCC4=CC(=O)CC[C@]4(C)[C@@]3(F)[C@@H](O)C[C@@]21C` [Fludrocortisone acetate], the results for the “percent growth inhibition of drug alone” value in test [1] (7 µM) and in test [1] (20 µM) were 1.64 ± 0.4% and 3.28 ± 1.7%, respectively. Besides, the percent growth inhibition is 58.4 ± 10% in test [2] (setting [7]) and -6.61 ± 5% in test [2] (setting [6]).
Regarding `CC(C)NCC(O)c1ccc(O)c(O)c1` (single isomer, unassigned; (-)) [(-)-Isoproterenol hydrochloride], the figures for the “percent growth inhibition of drug alone” value in test [1] (7 µM) and in test [1] (20 µM) were 0.335 ± 1.6% and 1.39 ± 1.6%, respectively. Also, the percent growth inhibition in test [2] (setting [6]) turned out to be 0.725 ± 1.5%.
`C[C@@H]1CN(c2c(F)c(N)c3c(=O)c(C(=O)O)cn(C4CC4)c3c2F)C[C@H](C)N1` [Sparfloxacin]: the “percent growth inhibition of drug alone” value stood at 33.5 ± 3.3% in test [1] (7 µM) and 99.04 ± 0.49% in test [1] (20 µM). In addition, the percent growth inhibition in test [2] (setting [7]) was determined as 99.4 ± 0.42%; in test [2] (setting [6]), 99.2 ± 0.83%.
In the case of `C/C(=C\C(=O)OCCCCCCCCC(=O)O)C[C@@H]1OC[C@H](C[C@@H]2O[C@H]2[C@@H](C)[C@H](C)O)[C@@H](O)[C@H]1O` [Mupirocin], the “percent growth inhibition of drug alone” value in test [1] (7 µM) came out at 1.64 ± 1.8%; in test [1] (20 µM), 6.42 ± 0.11%. For the same compound, the percent growth inhibition is 16.2 ± 3.3% in test [2] (setting [8]) and 41.1 ± 2.1% in test [2] (setting [10]).
Regarding `CN(C(=O)CN(CCO)CC(=O)N(C)C(C)(C)Cc1ccccc1)C(C)(C)Cc1ccccc1` [Oxethazaine], the “percent growth inhibition of drug alone” value was -4 ± 0.52% in test [1] (7 µM) and -5.74 ± 4.4% in test [1] (20 µM). Further, the values for the percent growth inhibition in test [2] (setting [7]) and in test [2] (setting [6]) were 4.52 ± 0.46% and 95.6 ± 1.6%, respectively.
`O=C1NCCN1c1ncc([N+](=O)[O-])s1` [Niridazole]: the “percent growth inhibition of drug alone” value was 9.23 ± 8.8% in test [1] (7 µM) and 74.9 ± 13% in test [1] (20 µM). Also, the percent growth inhibition in test [2] (setting [8]) worked out at 38.6 ± 6.3%; in test [2] (setting [10]) it was 95.7 ± 4.1%.
Consider `COc1nc(C)nc(Cl)c1NC1=NCCN1` [Moxonidine], for which the “percent growth inhibition of drug alone” value in test [1] (7 µM) was -0.572 ± 3.2%; in test [1] (20 µM), -0.25 ± 3.1%. The percent growth inhibition in test [2] (setting [6]) is -7.57 ± 6.4%.
As to `CO[C@@]1(NC(=O)CSCC#N)C(=O)N2C(C(=O)O)=C(CSc3nnnn3C)CS[C@@H]21` [Cefmetazole sodium salt], the “percent growth inhibition of drug alone” value in test [1] (7 µM) amounted to 2.72 ± 1.2%; in test [1] (20 µM), 32.6 ± 2.3%. Further, in test [2] (setting [8]), the percent growth inhibition worked out at 3.52 ± 6.6%.
In the case of `CN1CCN(c2c(F)cc3c(=O)c(C(=O)O)cn4c3c2SCC4)CC1` [Rufloxacin], the “percent growth inhibition of drug alone” value in test [1] (7 µM) stood at 14.6 ± 2.5%; in test [1] (20 µM) it was 83.22 ± 0.72%. Besides, the percent growth inhibition in test [2] (setting [7]) came to 96.6 ± 3.1%; in test [2] (setting [6]), 93.89 ± 0.36%.
For the compound `CC1=C(/C=C/C(C)=C/C=C/C(C)=C/C(=O)O)C(C)(C)CCC1` [Retinoic acid], the figures for the “percent growth inhibition of drug alone” value in test [1] (7 µM) and in test [1] (20 µM) were 1.08 ± 2.4% and 0.222 ± 2%, respectively. The percent growth inhibition in test [2] (setting [6]) is -10.3 ± 2.1%.
Consider `CO[C@@H]1[C@@H](OC(N)=O)[C@@H](O)[C@H](Oc2ccc3c(O)c(NC(=O)c4ccc(O)c(CC=C(C)C)c4)c(=O)oc3c2C)OC1(C)C` [Novobiocin sodium salt], for which the “percent growth inhibition of drug alone” value in test [1] (7 µM) came out at 0.874 ± 4.5%; in test [1] (20 µM), 5.13 ± 1.4%. Also, the percent growth inhibition in test [2] (setting [7]) stood at 34.1 ± 0.68%; in test [2] (setting [6]), 98.55 ± 0.69%.
